Assay results as given in PubChem BioAssay (NCI).
The panel holds about 83,000 compounds, 20% with a hit somewhere; the sample as a whole holds those more often.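 A percent growth of 40 corresponds to 60% growth inhibition; 0 means no net growth; -100 means all cells died. Active threshold: below 10.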 A number with no mark means an inactive call. Activity calls are given as the source filed them.

How the values were obtained:
Experiment in all cases: NCI-60 one-dose screen, 48 h (100 = growth as untreated, 0 = no growth, -100 = all killed)
Settings in all cases: 10 µM unless noted
[1] = tested on: NCI-H23 lung
[2] = tested on: NCI-H226 lung
[3] = tested on: NCI-H322M lung
[4] = tested on: HOP-62 NSCLC
[5] = tested on: NCI-H460 lung
[6] = tested on: HOP-92 NSCLC
[7] = tested on: NCI-H522 lung
[8] = tested on: A549/ATCC NSCLC
[9] = tested on: 786-0 renal
[10] = tested on: COLO 205 colon
[11] = tested on: DU-145 prostate
[12] = tested on: K-562 leukemia
[13] = tested on: MALME-3M melanoma
[14] = tested on: MDA-MB-231 breast
[15] = tested on: RXF 393 renal
[16] = tested on: SF-268 CNS
[17] = tested on: SF-295 CNS
[18] = tested on: SF-539 CNS
[19] = tested on: UACC-257 melanoma
[20] = tested on: M14 melanoma

SMILES	growth [1]	growth [2]	growth [3]	growth [4]	growth [5]	growth [6]	growth [7]	growth [8]	growth [9]	growth [10]	growth [11]	growth [12]	growth [13]	growth [14]	growth [15]	growth [16]	growth [17]	growth [18]	growth [19]	growth [20]
C=CC(CC(c1ccccc1)(c1ccccc1)c1ccccc1)N(CC)CC (stereo not given)	71.7%	75.7%	90%	87.5%	62.6%	54.8%	84.1%	82.5%	67.8%	64.5%	58.8%	25.4%	54%	53.4%	40.6%	73.9%	78.8%	69.1%	79.3%	30.1%
COc1cc(Cc2cc(OC)c(O)c(OC)c2)cc(OC)c1O	87.6%	106%	94.2%	88.9%	99.1%	89.6%	56.5%	84.1%	107%	109%	117%	20.1%	86%	95.2%	86.3%	105%	62.2%	101%	89.3%	75.3%
CCOC(=O)c1c(C)nc2ccccc2c1/C=C/c1ccc(F)cc1	51.3%	73.9%	94.7%	80.9%	81.7%	42.1%	53.8%	57.7%	79.5%	83.6%	89.6%	50%	98.7%	75.9%	101%	85.2%	67.7%	81%	83%	86.5%
CCOC(=O)c1c(NC(=O)c2ccccc2)sc2c3c(ccc12)OCN(C)C3	12.8%	87.8%	-11.3% (active)	52.2%	-67.9% (active)	-4.6% (active)	-51.4% (active)	22.2%	-79% (active)	-54.7% (active)	11.6%	-53.3% (active)	-89.2% (active)	-74.7% (active)	-73% (active)	9.19% (active)	-76.8% (active)	-43.7% (active)	-62.2% (active)	-74.2% (active)
COc1ccc(/C=N/Nc2c3ccccc3nc3ccccc23)cc1	88.3%	83.4%	101%	98%	99.5%	90.2%	90.7%	96.5%	90.8%	103%	90.4%	87.9%	105%	93.9%	103%	96%	90.3%	95.4%	103%	106%
COc1cccc(-c2cn3nc(-c4cn(C)c5ccccc45)sc3n2)c1	90%	89.6%	96.9%	96.5%	101%	81.8%	67.6%	94.6%	104%	108%	106%	48%	84.1%	85.6%	104%	94.8%	96.3%	94%	97.5%	84.3%
COc1ccc(/C=C(/C(=O)N2CCNCC2)c2cc(OC)c(OC)c(OC)c2)cc1O	49.9%	88.7%	50%	56.4%	37.6%	48.7%	0.313% (active)	41.6%	95.5%	25.9%	27%	22%	46.6%	58.2%	7.47% (active)	49.5%	66.3%	6.82% (active)	27%	38%
COc1ccc(C2CC(n3ccnc3)c3cc(OC)c(OC)c(OC)c32)cc1O (stereo not given)	91.5%	97.4%	102%	80.8%	78.7%	59.6%	50.1%	55.8%	91.7%	107%	102%	44.7%	73.2%	81%	70.8%	90%	57.5%	89.8%	58.5%	73.1%
COc1ccc(N=C2NN=C(c3c[nH]c4ccccc34)CS2)cc1OC	67.7%	80.6%	70%	50.5%	26.9%	19.6%	-34.1% (active)	55%	54.8%	57.9%	65.9%	36.6%	69.3%	55.4%	68.6%	56.2%	-31.9% (active)	51.8%	77.4%	34%
Cc1cc(C)c2c(c1)N(C)c1ncnc(-n3c(C)nc4cc(C)ccc43)c1CC2C (stereo not given)	61.7%	61.6%	73.4%	43.7%	22.6%	11.2%	19.4%	26.3%	30.1%	54.1%	55.3%	12.4%	45.4%	61.2%	-10.4% (active)	45.9%	9.14% (active)	25.2%	25.8%	25.3%
C#COc1cccc(Nc2ncnc3cc(NC(=O)[C@H](C)Cl)ccc23)c1	18.5% [6.25 µM]	41.7% [6.25 µM]	30% [6.25 µM]	7.33% [6.25 µM] (active)	3.29% [6.25 µM] (active)	81.5% [6.25 µM]	-46.2% [6.25 µM] (active)	2.95% [6.25 µM] (active)	14.2% [6.25 µM]	12.2% [6.25 µM]	20.3% [6.25 µM]	99.7% [6.25 µM]	37.5% [6.25 µM]	19.1% [6.25 µM]	15.5% [6.25 µM]	27.7% [6.25 µM]	1.61% [6.25 µM] (active)	0.539% [6.25 µM] (active)	21.2% [6.25 µM]	11.7% [6.25 µM]
C=CN(C(=O)N1CCN(c2cc3c(cc2F)c(=O)c(C(=O)O)cn3C2CC2)CC1)c1nc(-c2ccc(Cl)cc2)cs1	67.8%	87.9%	69.4%	69.4%	23.5%	60.1%	64.7%	40.7%	82.8%	84.2%	81.1%	47.6%	89.9%	76.4%	53.3%	44.7%	58.6%	67%	87.6%	60.2%
N#C/C(=C\c1ccc(-c2cccc(Cl)c2)o1)C(=O)Nc1ncc(Cc2ccc(Cl)cc2)s1	59.6%	74%	33.6%	15.9%	25%	79.8%	83.4%	31.6%	37.3%	83.7%	55.9%	80.6%	42.7%	34.1%	86.7%	72%	45.3%	56.6%	23.9%	62.5%
COc1ccc2c(c1)c(-c1nc(-c3ccc4ccccc4c3)cs1)cn2C	87.1%	85.3%	85.1%	90.4%	98.4%	93%	79.2%	82.6%	75.4%	84%	103%	67.7%	149%	80.2%	69.1%	100%	104%	89%	94%	96.9%
CSc1ccc(N2C(=N)C(=S)N(c3ccc(C)cc3)C2=O)cc1	98.3%	96.3%	99%	86.2%	102%	90%	80.5%	87.6%	91.5%	98%	104%	82%	94.4%	101%	113%	90.7%	96.1%	92.8%	99.7%	86.1%
